# Data from paper PMC11006913.
# Where a chain is given by its changes, count along the chain named.
# Columns and labels:
# Test in all cases: PBM; 200 nM protein, PBS
# Details in all cases: dsDNA, one strand shown
# PRRX1 [1] = molecular target: PRRX1 (Homo sapiens, UniProt P54821 80-166, F113S)
# ALX3 [2] = molecular target: ALX3 (Homo sapiens, UniProt O95076 139-225, N203Q)
# ALX3 [3] = molecular target: ALX3 (Homo sapiens, UniProt O95076 139-225)
# ALX3 [4] = molecular target: ALX3 (Homo sapiens, UniProt O95076 139-225, L168Q)
# ALX3 (Homo sapiens, UniProt O95076 139-225, L168Q), sequence (O95076 139-225 L168Q): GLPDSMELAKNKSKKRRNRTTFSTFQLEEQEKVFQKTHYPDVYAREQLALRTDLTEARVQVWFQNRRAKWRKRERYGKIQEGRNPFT
# ALX3 [5] = molecular target: ALX3 (Homo sapiens, UniProt O95076 139-225, L168V)
# ALX3 (Homo sapiens, UniProt O95076 139-225, L168V), sequence (O95076 139-225 L168V): as the sequence (O95076 139-225 L168Q) above, with Q30V counted along it
# ALX3 [6] = molecular target: ALX3 (Homo sapiens, UniProt O95076 139-225, N203S)
# ALX3 (Homo sapiens, UniProt O95076 139-225, N203S), sequence (O95076 139-225 N203S): as the sequence (O95076 139-225 L168Q) above, with Q30L, N65S counted along it
# PRRX1 [7] = molecular target: PRRX1 (Homo sapiens, UniProt P54821 80-166)
# PRRX1 (Homo sapiens, UniProt P54821 80-166), sequence (P54821 80-166): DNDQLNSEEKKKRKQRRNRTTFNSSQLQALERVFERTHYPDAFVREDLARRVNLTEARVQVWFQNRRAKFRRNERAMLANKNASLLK
# PAX4 [8] = molecular target: T1, PAX4 (Homo sapiens, UniProt O43316 9-242, R200K)
# T1 sequence: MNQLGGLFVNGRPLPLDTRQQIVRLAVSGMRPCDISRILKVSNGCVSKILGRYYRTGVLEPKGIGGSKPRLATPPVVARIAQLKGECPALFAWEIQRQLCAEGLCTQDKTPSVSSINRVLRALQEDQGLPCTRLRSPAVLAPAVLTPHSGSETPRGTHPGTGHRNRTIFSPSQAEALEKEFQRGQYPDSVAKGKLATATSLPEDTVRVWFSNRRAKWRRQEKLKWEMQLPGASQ
# PAX4 [9] = molecular target: T2, PAX4 (Homo sapiens, UniProt O43316 9-242, F177Y)
# T2 sequence: T1 sequence with F169Y, K192R
# HOXC10 [10] = molecular target: HOXC10 (Homo sapiens, UniProt Q9NYD6 254-340)
# HOXC10 (Homo sapiens, UniProt Q9NYD6 254-340), sequence (Q9NYD6 254-340): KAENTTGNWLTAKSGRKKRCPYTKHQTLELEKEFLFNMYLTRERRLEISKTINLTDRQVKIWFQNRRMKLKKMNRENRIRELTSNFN
# HOXC10 [11] = molecular target: HOXC10 (Homo sapiens, UniProt Q9NYD6 254-340, K271E)
# HOXC10 (Homo sapiens, UniProt Q9NYD6 254-340, K271E), sequence (Q9NYD6 254-340 K271E): as the sequence (Q9NYD6 254-340) above, with K18E counted along it
# HOXC9 [12] = molecular target: HOXC9 (Homo sapiens, UniProt P31274 178-260, K195R)
# HOXC9 (Homo sapiens, UniProt P31274 178-260, K195R), sequence (P31274 178-260 K195R): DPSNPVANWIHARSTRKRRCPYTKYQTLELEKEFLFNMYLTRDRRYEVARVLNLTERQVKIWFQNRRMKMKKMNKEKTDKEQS
# HOXC9 [13] = molecular target: HOXC9 (Homo sapiens, UniProt P31274 178-260)
# HOXC9 (Homo sapiens, UniProt P31274 178-260), sequence (P31274 178-260): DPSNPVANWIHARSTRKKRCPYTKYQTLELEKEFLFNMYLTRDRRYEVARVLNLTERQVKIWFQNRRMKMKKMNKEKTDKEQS
# HOXC9 [14] = molecular target: HOXC9 (Homo sapiens, UniProt P31274 178-260, R193K)
# HOXC9 (Homo sapiens, UniProt P31274 178-260, R193K), sequence (P31274 178-260 R193K): as the sequence (P31274 178-260) above, with R16K counted along it
# HOXC9 [15] = molecular target: HOXC9 (Homo sapiens, UniProt P31274 178-260, R222W)
# HOXC9 (Homo sapiens, UniProt P31274 178-260, R222W), sequence (P31274 178-260 R222W): as the sequence (P31274 178-260) above, with R45W counted along it
# HOXD13 [16] = molecular target: HOXD13 (Homo sapiens, UniProt P35453 263-343)
# HOXD13 (Homo sapiens, UniProt P35453 263-343), sequence (P35453 263-343): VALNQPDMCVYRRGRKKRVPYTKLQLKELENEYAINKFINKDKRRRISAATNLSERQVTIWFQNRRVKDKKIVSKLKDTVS
# HOXD13 [17] = molecular target: HOXD13 (Homo sapiens, UniProt P35453 263-343, T313A)
# HOXD13 (Homo sapiens, UniProt P35453 263-343, T313A), sequence (P35453 263-343 T313A): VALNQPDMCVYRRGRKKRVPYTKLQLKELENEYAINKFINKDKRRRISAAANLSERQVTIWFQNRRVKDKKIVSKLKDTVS
# ALX3 (Homo sapiens, UniProt O95076 139-225), sequence (O95076 139-225): as the sequence (O95076 139-225 L168Q) above, with Q30L counted along it
# ALX3 (Homo sapiens, UniProt O95076 139-225, N203Q), sequence (O95076 139-225 N203Q): as the sequence (O95076 139-225 L168Q) above, with Q30L, N65Q counted along it
# PRRX1 (Homo sapiens, UniProt P54821 80-166, F113S), sequence (P54821 80-166 F113S): as the sequence (P54821 80-166) above, with F34S counted along it
sequence,measurement,setting,value
CCCTTGCG,binding signal,PRRX1 [1],"9.08 upbm affinity estimate (log intensity, higher = more binding, comparable within an allelic series)"
same,binding signal,ALX3 [2],"7.69 upbm affinity estimate (log intensity, higher = more binding, comparable within an allelic series)"
same,binding signal,ALX3 [3],"7.65 upbm affinity estimate (log intensity, higher = more binding, comparable within an allelic series)"
same,binding signal,ALX3 [4],"7.59 upbm affinity estimate (log intensity, higher = more binding, comparable within an allelic series)"
same,binding signal,ALX3 [5],"7.6 upbm affinity estimate (log intensity, higher = more binding, comparable within an allelic series)"
same,binding signal,ALX3 [6],"7.67 upbm affinity estimate (log intensity, higher = more binding, comparable within an allelic series)"
same,binding signal,PRRX1 [7],"9.11 upbm affinity estimate (log intensity, higher = more binding, comparable within an allelic series)"
GTGGGGGA,binding signal,PAX4 [8],"9.34 upbm affinity estimate (log intensity, higher = more binding, comparable within an allelic series)"
same,binding signal,PAX4 [9],"9.43 upbm affinity estimate (log intensity, higher = more binding, comparable within an allelic series)"
ACCGTGGG,binding signal,HOXC10 [10],"10.1 upbm affinity estimate (log intensity, higher = more binding, comparable within an allelic series)"
same,binding signal,HOXC10 [11],"10 upbm affinity estimate (log intensity, higher = more binding, comparable within an allelic series)"
CAGACCCC,binding signal,ALX3 [2],"7.73 upbm affinity estimate (log intensity, higher = more binding, comparable within an allelic series)"
same,binding signal,ALX3 [3],"7.61 upbm affinity estimate (log intensity, higher = more binding, comparable within an allelic series)"
same,binding signal,ALX3 [4],"7.69 upbm affinity estimate (log intensity, higher = more binding, comparable within an allelic series)"
same,binding signal,ALX3 [5],"7.66 upbm affinity estimate (log intensity, higher = more binding, comparable within an allelic series)"
same,binding signal,ALX3 [6],"7.74 upbm affinity estimate (log intensity, higher = more binding, comparable within an allelic series)"
CAGGCCCC,binding signal,ALX3 [2],"7.7 upbm affinity estimate (log intensity, higher = more binding, comparable within an allelic series)"
same,binding signal,ALX3 [3],"7.63 upbm affinity estimate (log intensity, higher = more binding, comparable within an allelic series)"
same,binding signal,ALX3 [4],"7.69 upbm affinity estimate (log intensity, higher = more binding, comparable within an allelic series)"
same,binding signal,ALX3 [5],"7.7 upbm affinity estimate (log intensity, higher = more binding, comparable within an allelic series)"
same,binding signal,ALX3 [6],"7.69 upbm affinity estimate (log intensity, higher = more binding, comparable within an allelic series)"
CGGGCTTC,binding signal,PAX4 [8],"9.13 upbm affinity estimate (log intensity, higher = more binding, comparable within an allelic series)"
same,binding signal,PAX4 [9],"9.09 upbm affinity estimate (log intensity, higher = more binding, comparable within an allelic series)"
CCGGACCA,binding signal,HOXC9 [12],"9.48 upbm affinity estimate (log intensity, higher = more binding, comparable within an allelic series)"
same,binding signal,HOXC9 [13],"9.57 upbm affinity estimate (log intensity, higher = more binding, comparable within an allelic series)"
same,binding signal,HOXC9 [14],"9.51 upbm affinity estimate (log intensity, higher = more binding, comparable within an allelic series)"
same,binding signal,HOXC9 [15],"9.77 upbm affinity estimate (log intensity, higher = more binding, comparable within an allelic series)"
CCTACCGC,binding signal,HOXC9 [12],"9.66 upbm affinity estimate (log intensity, higher = more binding, comparable within an allelic series)"
same,binding signal,HOXC9 [13],"9.63 upbm affinity estimate (log intensity, higher = more binding, comparable within an allelic series)"
same,binding signal,HOXC9 [14],"9.56 upbm affinity estimate (log intensity, higher = more binding, comparable within an allelic series)"
same,binding signal,HOXC9 [15],"9.71 upbm affinity estimate (log intensity, higher = more binding, comparable within an allelic series)"
AGGGGGGG,binding signal,HOXC9 [12],"9.2 upbm affinity estimate (log intensity, higher = more binding, comparable within an allelic series)"
same,binding signal,PAX4 [8],"9.12 upbm affinity estimate (log intensity, higher = more binding, comparable within an allelic series)"
same,binding signal,HOXC9 [13],"9.24 upbm affinity estimate (log intensity, higher = more binding, comparable within an allelic series)"
same,binding signal,HOXC9 [14],"9.31 upbm affinity estimate (log intensity, higher = more binding, comparable within an allelic series)"
same,binding signal,PAX4 [9],"9.09 upbm affinity estimate (log intensity, higher = more binding, comparable within an allelic series)"
same,binding signal,HOXC9 [15],"9.11 upbm affinity estimate (log intensity, higher = more binding, comparable within an allelic series)"
CGCCGAAG,binding signal,HOXC9 [12],"9.52 upbm affinity estimate (log intensity, higher = more binding, comparable within an allelic series)"
same,binding signal,HOXC9 [13],"9.6 upbm affinity estimate (log intensity, higher = more binding, comparable within an allelic series)"
same,binding signal,HOXC9 [14],"9.42 upbm affinity estimate (log intensity, higher = more binding, comparable within an allelic series)"
same,binding signal,HOXC9 [15],"9.77 upbm affinity estimate (log intensity, higher = more binding, comparable within an allelic series)"
TCCCAGGA,binding signal,HOXC9 [12],"9.51 upbm affinity estimate (log intensity, higher = more binding, comparable within an allelic series)"
same,binding signal,HOXC9 [13],"9.58 upbm affinity estimate (log intensity, higher = more binding, comparable within an allelic series)"
same,binding signal,HOXC9 [14],"9.57 upbm affinity estimate (log intensity, higher = more binding, comparable within an allelic series)"
same,binding signal,HOXC9 [15],"9.72 upbm affinity estimate (log intensity, higher = more binding, comparable within an allelic series)"
ACCGCCGG,binding signal,ALX3 [2],"7.72 upbm affinity estimate (log intensity, higher = more binding, comparable within an allelic series)"
same,binding signal,ALX3 [3],"7.95 upbm affinity estimate (log intensity, higher = more binding, comparable within an allelic series)"
same,binding signal,ALX3 [4],"7.7 upbm affinity estimate (log intensity, higher = more binding, comparable within an allelic series)"
same,binding signal,ALX3 [5],"7.65 upbm affinity estimate (log intensity, higher = more binding, comparable within an allelic series)"
same,binding signal,ALX3 [6],"7.69 upbm affinity estimate (log intensity, higher = more binding, comparable within an allelic series)"
CGTGGCGC,binding signal,HOXC9 [12],"9.49 upbm affinity estimate (log intensity, higher = more binding, comparable within an allelic series)"
same,binding signal,HOXC9 [13],"9.5 upbm affinity estimate (log intensity, higher = more binding, comparable within an allelic series)"
same,binding signal,HOXC9 [14],"9.45 upbm affinity estimate (log intensity, higher = more binding, comparable within an allelic series)"
same,binding signal,HOXC9 [15],"9.81 upbm affinity estimate (log intensity, higher = more binding, comparable within an allelic series)"
CTGGCGGC,binding signal,HOXD13 [16],"9.59 upbm affinity estimate (log intensity, higher = more binding, comparable within an allelic series)"
same,binding signal,HOXD13 [17],"9.5 upbm affinity estimate (log intensity, higher = more binding, comparable within an allelic series)"
CGGGGGTC,binding signal,HOXC9 [12],"9.59 upbm affinity estimate (log intensity, higher = more binding, comparable within an allelic series)"
same,binding signal,HOXC9 [13],"9.65 upbm affinity estimate (log intensity, higher = more binding, comparable within an allelic series)"
same,binding signal,HOXC9 [14],"9.62 upbm affinity estimate (log intensity, higher = more binding, comparable within an allelic series)"
same,binding signal,HOXC9 [15],"9.59 upbm affinity estimate (log intensity, higher = more binding, comparable within an allelic series)"
ATTAATCA,binding signal,PAX4 [8],"11.6 upbm affinity estimate (log intensity, higher = more binding, comparable within an allelic series)"
same,binding signal,PRRX1 [1],"11.3 upbm affinity estimate (log intensity, higher = more binding, comparable within an allelic series)"
same,binding signal,ALX3 [2],"8.54 upbm affinity estimate (log intensity, higher = more binding, comparable within an allelic series)"
same,binding signal,ALX3 [3],"12.3 upbm affinity estimate (log intensity, higher = more binding, comparable within an allelic series)"
same,binding signal,PAX4 [9],"11 upbm affinity estimate (log intensity, higher = more binding, comparable within an allelic series)"
same,binding signal,ALX3 [4],"10.2 upbm affinity estimate (log intensity, higher = more binding, comparable within an allelic series)"
same,binding signal,ALX3 [5],"9.65 upbm affinity estimate (log intensity, higher = more binding, comparable within an allelic series)"
same,binding signal,ALX3 [6],"8.61 upbm affinity estimate (log intensity, higher = more binding, comparable within an allelic series)"
same,binding signal,PRRX1 [7],"13.3 upbm affinity estimate (log intensity, higher = more binding, comparable within an allelic series)"
